“And” between values parts separate entries of the source, which are not always exact repeats. Equal entries are not always repeated. Structures can show the parent of a compound that is named as a salt.
Experiments:
Test in all cases: thermal shift delta Tm vs DMSO control; higher = stronger stabilization (binding)
Settings in all cases: 12.5 µM; protein concentration 2 µM
[1] = system: LOC_OS04G57630-cb004
Outline: (§1)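 The melting temperature shift given here is a triplicate mean, measured against protein that received only DMSO. Melting temperatures came from Boltzmann fits of differential scanning fluorimetry data on E. coli-expressed, purified rice kinase domain constructs. Each 19.5 μl well contained 2 μM kinase, 100 mM potassium phosphate pH 7.5, 150 mM NaCl, 10% glycerol, 5 × SYPRO Orange and compound in DMSO. Plates were scanned from 25°C to 95°C at 0.05°C/s.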

[2] = system: LOC_OS05G07850-cb002
Outline: as §1

[3] = system: LOC_OS05G16824-cb004
Outline: as §1

[4] = system: LOC_OS05G28520-cb001
Outline: as §1

[5] = system: LOC_OS05G30820-cb001
Outline: as §1

[6] = system: LOC_OS05G43570-cb004
Outline: as §1

[7] = system: LOC_OS06G16330-cb003
Outline: as §1

[8] = system: T1, LOC_OS06G22820-cb001
T1 sequence (whole entry): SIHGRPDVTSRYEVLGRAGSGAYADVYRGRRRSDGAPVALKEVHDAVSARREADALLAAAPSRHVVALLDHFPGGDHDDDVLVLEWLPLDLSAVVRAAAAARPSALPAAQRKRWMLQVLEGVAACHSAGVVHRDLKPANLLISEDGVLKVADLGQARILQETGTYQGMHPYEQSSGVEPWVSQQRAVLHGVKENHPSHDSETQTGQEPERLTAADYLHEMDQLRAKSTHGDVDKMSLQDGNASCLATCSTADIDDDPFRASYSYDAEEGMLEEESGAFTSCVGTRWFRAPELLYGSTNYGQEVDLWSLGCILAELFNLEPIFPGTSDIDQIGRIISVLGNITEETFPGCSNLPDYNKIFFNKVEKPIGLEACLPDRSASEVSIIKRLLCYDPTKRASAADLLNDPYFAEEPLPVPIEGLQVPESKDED
Outline: as §1

[9] = system: LOC_OS07G06570-cb004
Outline: as §1

[10] = system: LOC_OS07G07230-cb001
Outline: as §1

Sequence of LOC_OS06G16330-cb003 (as listed by the source): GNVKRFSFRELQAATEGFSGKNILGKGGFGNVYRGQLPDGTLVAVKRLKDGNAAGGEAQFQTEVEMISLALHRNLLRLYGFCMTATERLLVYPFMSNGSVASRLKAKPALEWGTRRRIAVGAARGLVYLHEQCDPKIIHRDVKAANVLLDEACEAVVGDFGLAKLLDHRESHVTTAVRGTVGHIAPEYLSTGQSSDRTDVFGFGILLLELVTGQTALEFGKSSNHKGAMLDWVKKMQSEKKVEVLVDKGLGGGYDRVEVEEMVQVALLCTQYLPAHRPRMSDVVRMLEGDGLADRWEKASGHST

Row | Compound | thermal shift delta Tm [1] | thermal shift delta Tm [2] | thermal shift delta Tm [3] | thermal shift delta Tm [4] | thermal shift delta Tm [5] | thermal shift delta Tm [6] | thermal shift delta Tm [7] | thermal shift delta Tm [8] | thermal shift delta Tm [9] | thermal shift delta Tm [10]
1 | COc1cc(-c2cc(-c3ccc(N4CCNCC4)cc3)cnc2C)cc(OC)c1OC | 0.42 °C | 3.83 °C | 0.31 °C | 0.5 °C | 0.25 °C | 0.17 °C | 2.03 °C | 0.21 °C | 0.35 °C | 0.01 °C
2 | C#Cc1cccc(Nc2ncnc3cc(OCCOC)c(OCCOC)cc23)c1 [Erlotinib] | 0.41 °C | 8.18 °C | -4.3 °C | 0.22 °C | 0.36 °C | -0.04 °C | 3.38 °C | 0.08 °C | 0.67 °C | -0.73 °C
3 | O=C(c1ccc(F)c(F)c1Nc1ccc(I)cc1F)N1CC(O)([C@@H]2CCCCN2)C1 [Cobimetinib (GDC-0973, RG7420)] | 0.22 °C | 0.2 °C | -1.19 °C | 0.07 °C | 0.47 °C | 0.39 °C | -0.17 °C | 0.43 °C | 1.59 °C | 0.43 °C
4 | CONC(=O)c1ccccc1Nc1cc(Nc2cc(C)nn2C(C)C)ncc1Cl | 0.41 °C | 5.58 °C | 8.82 °C | 0.25 °C | 0.17 °C | 0.39 °C | 6.46 °C | 0.47 °C | 1.77 °C | 0.55 °C
5 | Oc1ccc(Nc2nc(-c3ccc(Cl)cc3)cs2)cc1 | 0.01 °C | 3.59 °C | -0.03 °C | 0.45 °C | 1.05 °C | -0.07 °C | 0.92 °C | 0.79 °C | -0.41 °C | 0.38 °C
6 | COc1cc2ncnc(Sc3nnc(C)s3)c2cc1OC | 0.11 °C | 4.44 °C | -0.85 °C | 0.25 °C | 0.64 °C | 0.17 °C | 2.49 °C | 0.32 °C | 1.21 °C | 1.4 °C
7 | COc1ccc(COc2ccc(Cc3cnc(N)nc3N)cc2OC)cc1 | 0.05 °C | 0.49 °C | -1.41 °C | 0.33 °C | 0.26 °C | 0.4 °C | 1.65 °C | 0.41 °C | 0.82 °C | -0.38 °C
8 | COc1cc(C(=O)N2CCC(N3CCN(C)CC3)CC2)ccc1Nc1ncc2c(n1)N(C)c1ccccc1C(=O)N2C | 0.47 °C | 4.15 °C | -2.69 °C | 0.06 °C | 0.42 °C | -1.79 °C | 0.93 °C | 0.32 °C | 0.88 °C | 0.74 °C
9 | CCS(=O)(=O)c1cccc(-c2cc(C(=O)NC3CCN(C)CC3)c(C)c3[nH]c4ncc(C)cc4c23)c1 | 2.61 °C | 13.6 °C | 10.6 °C | 2.38 °C | 3.26 °C | 0.4 °C | 8.47 °C | -0.41 °C | 0.61 °C | 0.94 °C
10 | C[C@]1(O)C[C@@H](c2nc(-c3ccc4ccc(-c5ccccc5)nc4c3)c3c(N)nccn32)C1 [Linsitinib (OSI-906)] | 0.91 °C | 1.48 °C | 1.1 °C | 0.92 °C | 0.67 °C | 0.81 °C | 0.92 °C | 0.94 °C | 1.13 °C | 0.34 °C
11 | NC(=O)c1cnc2[nH]ccc2c1N[C@@H]1[C@@H]2CC3C[C@H]1C[C@@](O)(C3)C2 | 1.22 °C | 12.5 °C | 8.26 °C | 0.32 °C | 2.71 °C | 0.73 °C | 5.88 °C | 0.43 °C | 1.29 °C | 0.84 °C
12 | COc1cc(N2CCC(N)CC2)ccc1Nc1ncc(Cl)c(-c2c[nH]c3ccccc23)n1 | 4.46 °C | 13.4 °C | 8.24 °C | 1.74 °C | 2.33 °C | 1.06 °C | 10.4 °C | 0.85 °C | 2.26 °C | 1.14 °C
13 | CCCCCCCCc1ccc(CCC(N)(CO)CO)cc1 [Fingolimod (FTY720) HCl] | -0.4 °C | 1.83 °C | -4.01 °C | -0.43 °C | -0.07 °C | -1.13 °C | -1.94 °C | 0.07 °C | 0.28 °C | -1.48 °C
14 | CNC(=O)Nc1ccc(-c2nc(N3CC4CCC(C3)O4)c3cnn(C4CCC5(CC4)OCCO5)c3n2)cc1 | 0.62 °C | 0.66 °C | -1.09 °C | 0.58 °C | 0.69 °C | 0.65 °C | -0.11 °C | 0.61 °C | 0.67 °C | 0.15 °C
15 | C1=N/C2=N/c3ccc(OCCN4CCCC4)c(c3)COC/C=C/COCc3cccc(c3)C(=C1)N2 [Pacritinib (SB1518)] | 4.36 °C | 12.8 °C | 7.5 °C | 3.33 °C | 0.55 °C | 0.68 °C | 10.1 °C | 0.41 °C | 1.64 °C | 0.85 °C
16 | O=C(NC1CCNCC1)c1n[nH]cc1NC(=O)c1c(Cl)cccc1Cl | -0.08 °C and 0.55 °C | 0.37 °C and 0.45 °C | -3.35 °C and -1.47 °C | 0.1 °C and 0.64 °C | 0.56 °C and 0.5 °C | 0.07 °C and 0.69 °C | -0.07 °C and 0.05 °C | 0.77 °C and 1.12 °C | 0.44 °C and 0.91 °C | 0.04 °C and 0.01 °C
17 | Nc1ccc(C(=O)Nc2cccc(-c3nc(N4CCOCC4)c4oc5ncccc5c4n3)c2)cn1 | 1.19 °C | 1.25 °C | -3.13 °C | 0.31 °C | 0.83 °C | 0.15 °C | 0.32 °C | 0.39 °C | 0.88 °C | -0.01 °C
18 | N#CC[C@H](C1CCCC1)n1cc(-c2ncnc3[nH]ccc23)cn1 | 0.1 °C | 6.97 °C | 1.27 °C | 0.17 °C | 0.76 °C | 1.05 °C | 3.75 °C | 0.57 °C | 1.16 °C | -0.53 °C

From the supplement of paper PMC9694430
